This is a sample that favours compounds with a hit; in the whole collection about 9.2% have one here.
ELG1 DNA repair = inhibitors of ELG1-dependent DNA repair in HEK293T cells. HEK293T ELG1-luciferase reporter, luminescence, 16 h; DNA damage induced by 5-fluorouridine. Potency, µM (titrated, usually from 46.1 µM), without a hit: at the top dose activity change, negative = inhibition, most hits filed as inhibitors. 330,000 compounds, 2.3% hits. AID 504467; note: % is set by controls: 0 for no effect and ±100 for the full control effect; nearly all actives have a fitted effect of over 55% in size
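Overnight (16 hr) co-exposure of 2,000 cells/well to 5-fluorouridine and compound at 37 °C preceded detection. Luciferase was quantified via ONE-Glo luminescence; loss of signal denotes inhibition.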
SMN2 splice enh = SMN2 splice variant enhancement | 210,000 compounds, 2.8% hits | HEK293 SMN2-luciferase splicing reporter, luminescence, 30-36 h | AID 1458 | Potency, µM (top dose mostly 46.1 µM), inactives show at the highest dose activity change, positive = activation, hits mostly activators; note: % of control where 0% means no effect; nearly all actives have a fitted effect of over 55% in size
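qHTS luciferase splicing reporter: luminescence rises when SMN2 exon 7 is included in transfected HEK293 cells. Compound exposure lasted 30-36 h at 37C, with 4.5 mM final sodium butyrate as control, followed by a ONE-Glo read.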
Rab9 promoter act = activators of Rab9 promoter; Huh7 Rab9 promoter-luciferase reporter, luminescence, 24 h; Potency, µM (series often up to 9.22 µM), for the others: at the top dose activation, negative = inhibition, actives largely listed as activators; 320,000 compounds, 2.8% hits; AID 485297; note: % of control where 0% means no effect; nearly all actives have a fitted effect of over 60% in size
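Steps: seed 1500 Huh7 Rab9-luc cells per well, rest 2 h at 37 °C; add compound in DMSO; incubate 24 h; add luciferase reagent, 10 min ambient; read luminescence.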
NPC1 promoter act = activators of NPC1 promoter. Huh7 NPC1 promoter luciferase reporter, 24 h. Potency, µM (top dose mostly 9.22 µM), inactives show at the highest dose activation, actives largely listed as activators. 320,000 compounds, 2.4% hits; note: % of control where 0% means no effect; nearly all actives have a fitted effect of over 60% in size
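Luciferase expression driven by the NPC1 promoter was measured in stably transfected Huh7 cells after a 24 h compound incubation, using a luciferase reagent and a luminescence read.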
ELG1 genotox = inducers of genotoxicity in HEK293T ELG1-luciferase cells. HEK293T ELG1-luciferase reporter, luminescence, 16 h. Potency, µM (highest dose often 46 µM), without a hit: top-dose activity change, positive = activation, most hits filed as activators. 330,000 compounds, 1.3% hits. AID 504466; note: % of control where 0% means no effect; nearly all actives have a fitted effect of over 60% in size
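Screening used a luciferase reporter fused to human ELG1 in HEK293T cells. Luminescence was read on a CCD plate imager after 16 hr exposure and 30 min ONE-Glo incubation.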
FLuc modulator = firefly luciferase modulation, counter-screen for miR-21 project. P08659. purified FLuc, Km substrates, luminescence inhibition. Potency, µM (doses to about 57.5 µM), inactives show top-dose activity change, negative = inhibition, hits mostly inhibitors. 360,000 compounds, 6.9% hits. AID 588342;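 note: plate controls were vehicle for no effect and reference inhibitor for full effect; nearly all actives have a fitted effect of over 55% in size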
Target sequence (P08659 whole entry, looked up): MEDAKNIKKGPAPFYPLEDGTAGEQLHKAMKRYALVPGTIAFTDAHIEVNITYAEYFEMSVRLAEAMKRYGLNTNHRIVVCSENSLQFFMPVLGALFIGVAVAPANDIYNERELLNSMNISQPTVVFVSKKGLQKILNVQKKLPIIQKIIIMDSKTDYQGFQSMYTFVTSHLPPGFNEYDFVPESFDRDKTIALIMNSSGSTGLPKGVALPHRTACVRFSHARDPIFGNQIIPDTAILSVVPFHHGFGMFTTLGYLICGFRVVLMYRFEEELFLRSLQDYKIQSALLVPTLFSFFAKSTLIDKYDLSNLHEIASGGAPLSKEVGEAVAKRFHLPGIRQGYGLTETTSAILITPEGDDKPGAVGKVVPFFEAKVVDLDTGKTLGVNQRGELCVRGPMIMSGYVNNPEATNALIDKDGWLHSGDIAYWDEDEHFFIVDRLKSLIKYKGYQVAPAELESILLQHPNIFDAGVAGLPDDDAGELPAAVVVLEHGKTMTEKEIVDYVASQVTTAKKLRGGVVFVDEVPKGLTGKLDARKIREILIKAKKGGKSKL
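Purified P. pyralis luciferase (10nM final) with 10uM D-luciferin and 10uM ATP (Km levels) in 50mM Tris acetate pH 7.5, 10mM Mg acetate, 0.01% Tween-20, 0.05% BSA; qHTS 6-point titration, ~60 µM downward; luminescence read.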
The depositor's hits bear a star; u = inconclusive; x = no result given; [ ] = remark or other dose. Calls come from the whole dose curve; as a rule, active = well fitted curve in the direction sought with a large enough effect; inconclusive = small, poorly fitted or top-dose-only effect, or another doubt; inactive = no such curve, though single readings can be large; an effect the other way counts as inactive or inconclusive. Potency is the fitted concentration of half-maximal effect.

SMILES	ELG1 DNA repair	SMN2 splice enh	Rab9 promoter act	NPC1 promoter act	ELG1 genotox	FLuc modulator
CCCOC(=O)CC1C(=O)NCCN1C(=O)OC(C)(C)C (centres undefined)	-2%	x	-10%	1%	0%	-1%
COC(=O)c1ccccc1Oc1ccc(NC(=O)c2ccco2)cc1	24%	x	1%	13%	4%	u
CCOC(=O)N1CCC(NC(=O)CC2C(=O)NCCN2Cc2ccccc2)CC1 (centres undefined)	0%	x	0%	-1%	2%	2%
COc1ccc(C(C(=O)NC2CCCCC2)N(C(=O)c2ccco2)c2ccccc2C(C)=O)cc1 (centres undefined)	6%	x	-2%	0%	-5%	0%
C[C@H](NC(=O)c1nc[nH]c1C(=O)N[C@@H](CCCCN)C(=O)OC(C)(C)C)C(=O)OCc1ccccc1	15%	x	x	x	0%	x
COc1cc(C(=O)Nc2c(C)cc(C)cc2C)c(Br)c(OC)c1OC	-11%	-1%	-6%	5%	-14%	0%
Cc1nc2ccccn2c1C(=O)NNS(=O)(=O)c1ccc(C(C)(C)C)cc1	u	-76%	-12%	-12%	-2%	u
Cc1ccc(-c2nc3cc(NC(=O)C(C)C)ccc3o2)cc1	u	0.56µM*	0.1µM*	0.35µM*	u	1.1µM*
CCC(CC)C(=O)Nc1nnc2n1CCS2	x	x	x	x	x	1%
O=C(c1cccc(Cl)c1)N1CCCc2ccccc21	-19%	x	1%	-3%	-4%	-2%
Cc1ccc(C(=O)/C=C/c2c[nH]c3ccccc23)cc1	u	u	3.5µM*	4µM*	u	5.4µM*
O=C(CNC(=O)c1ccco1)Nc1ccc(N2CCCCCC2)cc1	u	x	28%	29%	u	17µM*
Clc1ccc(/C=N/Nc2nnc(-c3ncc[nH]3)c3ccccc23)cc1	0%	u	2.8µM*	4.5µM*	-4%	0.85µM*
COc1ccc(NC(=O)c2cc(C(C)C)on2)c(OC)c1	u	16µM*	3.5µM*	u	15µM*	u
CCCNC(=O)NC(=O)CSc1nncs1	7%	2%	1%	-1%	-1%	-1%
Cc1occc1C(=O)N1CCN(c2ccc([N+](=O)[O-])cc2)CC1	19%	x	9%	-1%	-9%	2%
COCCCNC(=O)Cn1nc(N2CCN(c3ccccc3)CC2)ccc1=O	x	x	x	x	x	-5%
Cc1sc2ncnc(N/N=C/c3ccccc3O)c2c1C	u	-81%	-12%	6%	u	21µM*
Cc1cc(=O)n2nc(-c3ccccc3)sc2n1	u	13µM*	2µM*	u	u	u
O=C(CCN1C(=O)C2C3CC(C(Br)C3Br)C2C1=O)OCC(=O)c1ccccc1 (centres undefined)	9%	14%	-4%	-2%	-1%	3%
COc1ccc(-c2cn3cccc(C)c3n2)cc1Br	u	11µM*	2.8µM*	3.5µM*	u	2.4µM*
COc1ccc2nc(SCC(O)c3cccc(Br)c3)[nH]c2c1 (centres undefined)	x	-8%	x	x	x	u
COc1ccc(-c2nc3cc(C(C)C)ccc3o2)cc1NC(=O)c1ccccc1[N+](=O)[O-]	x	-1%	x	x	x	2.7µM*
O=C(Nc1ccccc1)c1cccc(N2CCCS2(=O)=O)c1	x	x	x	x	x	-16%
O=c1cc(O)c(-c2ccc(Cl)cc2)c(Cl)[nH]1	19%	x	-1%	-1%	4%	-1%
SMILES	ELG1 DNA repair	SMN2 splice enh	Rab9 promoter act	NPC1 promoter act	ELG1 genotox	FLuc modulator
COc1ccc(CCNC(=O)CN(c2ccc(C)cc2)S(=O)(=O)c2ccc(OC)cc2)cc1	x	-6%	x	x	x	-9%
O=C(Nc1cccc(-c2ccc3nncn3n2)c1)C(F)(F)F	10%	x	-1%	1%	1%	2%
CCOC(=O)c1c(C)[nH]c(C2=NNC(=Nc3ccccc3OC)SC2)c1C	u	11µM*	u	2.5µM*	-1%	9.5µM*
CC(C)(C)OC(=O)[C@H]1[C@H](c2ccc([N+](=O)[O-])cc2)C2(C(=O)c3ccccc3C2=O)C2c3ccccc3C=NN21 (some centres undefined)	3%	-16%	-3%	1%	-5%	-1%
COc1ccc(CNC(=O)C2CCN(c3nc4ccccc4[nH]3)CC2)cc1OC	x	x	x	x	x	6%
CCCCCCOC(=O)c1ccc(N)cc1	u	x	u	u	u	11µM*
COc1ccc(O)c(-c2cc(-c3cccc(Br)c3)n[nH]2)c1	u	28%	u	u	21µM*	19µM*
CCCCN(CCCC)C(=S)NC(=O)c1ccccc1Cl	-3%	-10%	-4%	-8%	-4%	-2%
COc1cccc(/C=C2\SC(=S)N(c3cccnc3)C2=O)c1OC	-13%	10%	-4%	-1%	0%	2.4µM*
CCCN(CCC)S(=O)(=O)c1ccc(C(=O)Nc2nnc(COC)o2)cc1	18µM*	-54%	-9%	-2%	-21%	u
Cc1cccc(C(=O)O[C@@H]2[C@H](Cc3ccccc3)NS(=O)(=O)[C@H]3C[C@@H]4C=C[C@]23O4)c1	12%	x	-4%	-3%	-1%	-2%
O=C(O)c1ccc(-c2nnc(-c3cccc(Br)c3)o2)cc1	u	x	1.6µM*	1.4µM*	u	11µM*
COc1cc(OC)cc(C(=O)NCCNc2nc3cc(C)cc(C)c3cc2C#N)c1	16µM*	x	-2%	-2%	-8%	-1%
COc1cc(C)ccc1OCC(=O)OCC(=O)c1cc(C)n(CC2CCCO2)c1C (centres undefined)	16%	x	1%	0%	3%	u
CCc1cc(C(=O)Nc2cnn(Cc3ccccc3C)c2)no1	x	18µM*	x	x	x	24µM*
CC(C)c1c(C(=O)N/N=C/C2CC=CCC2)nnn1-c1nonc1N (centres undefined)	13%	x	10%	-1%	0%	u
Cc1nc(-c2cccc(NS(=O)(=O)c3cccc4ccccc34)c2)cs1	-4%	7%	0%	0%	2%	-16%
